Hits are enriched below; roughly 7.5% of the tested compounds scored in any of these assays.
SMN2 splice enh: increases expression of the SMN2 splice variant; HEK293 SMN2-luciferase splicing reporter, luminescence, 30-36 h; Potency, µM (highest dose often 46.1 µM), actives largely listed as activators; 210,000 tested, 2.8% active; further: nearly all actives have a fitted effect of over 55% in size
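HEK293 cells carry an SMN2 minigene-luciferase reporter in which exon 7 inclusion puts luciferase in frame. Cells were seeded at 2000 cells/well, attached for 10-12 hours, then exposed to compounds for 30-36 hours at 37C before ONE-Glo luminescence.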
NPC1 prom act: activates the NPC1 promoter | Potency, µM (series often up to 9.22 µM), actives largely listed as activators | 320,000 tested, 2.4% active | Huh7 NPC1 promoter luciferase reporter, 24 h | AID 485313; further: nearly all actives have a fitted effect of over 60% in size
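Luminescence from an NPC1 promoter-driven luciferase reporter in stably transfected Huh7 cells was measured after 24 h compound treatment at 37 °C, followed by 10 min ambient incubation with luciferase detection reagent.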
Rab9 promoter act: activators of Rab9 promoter. Huh7 Rab9 promoter-luciferase reporter, luminescence, 24 h. Potency, µM (doses to about 9.22 µM), hits mostly activators. 320,000 tested, 2.8% active. AID 485297; further: nearly all actives have a fitted effect of over 60% in size
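Huh7 cells stably carrying Rab9 promoter–luciferase reporter, plated 1500 cells/well, compound added after 2 h and incubated 24 h at 37 °C; luciferase luminescence then read after 10 min with detection reagent.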
ELG1 genotox: genotoxicity induction in ELG1-luciferase HEK293T cells; HEK293T ELG1-luciferase reporter, luminescence, 16 h; Potency, µM (highest dose often 46 µM), actives largely listed as activators; 330,000 tested, 1.3% active; further: nearly all actives have a fitted effect of over 60% in size
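Reporter readout depends on ELG1 protein level, which increases with genetic stress. After 16 hr compound exposure at 37 °C, luciferase activity was quantified using ONE-Glo.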
FLuc counter: firefly luciferase modulation, counter-screen for miR-21 project; P08659; 360,000 tested, 6.9% active; Potency, µM (titrated, usually from 57.5 µM), most hits filed as inhibitors; AID 588342; purified FLuc, Km substrates, luminescence inhibition; further: nearly all actives have a fitted effect of over 55% in size
Target sequence (P08659 whole entry, looked up): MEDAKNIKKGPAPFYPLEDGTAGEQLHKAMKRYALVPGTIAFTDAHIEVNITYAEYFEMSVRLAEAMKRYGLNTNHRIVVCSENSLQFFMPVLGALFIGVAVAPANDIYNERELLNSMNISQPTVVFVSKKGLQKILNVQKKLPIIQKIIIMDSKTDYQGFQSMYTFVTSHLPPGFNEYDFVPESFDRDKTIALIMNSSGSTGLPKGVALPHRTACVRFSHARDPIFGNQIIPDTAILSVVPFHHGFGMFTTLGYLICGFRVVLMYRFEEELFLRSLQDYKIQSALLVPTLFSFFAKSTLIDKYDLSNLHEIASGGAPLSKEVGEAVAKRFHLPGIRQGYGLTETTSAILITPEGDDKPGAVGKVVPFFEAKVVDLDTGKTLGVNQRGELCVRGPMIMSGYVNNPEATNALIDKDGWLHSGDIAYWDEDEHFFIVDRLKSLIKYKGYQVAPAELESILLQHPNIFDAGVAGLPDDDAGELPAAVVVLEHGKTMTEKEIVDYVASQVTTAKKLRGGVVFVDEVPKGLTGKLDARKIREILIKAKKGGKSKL
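Purified P. pyralis luciferase, 10 nM final, with Km-level 10 uM D-luciferin and 10 uM ATP in 50 mM Tris acetate pH 7.5, 10 mM Mg acetate, 0.01% Tween-20, 0.05% BSA; 6-point qHTS titration about 60 µM downward; luminescence read.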
Luc counter: blocks Kinase-Glo luciferase, a counter-screen artifact. Kinase-Glo luciferase, ATP luminescence, 8 min. Potency, µM (titrated, usually from 38.3 µM), usual class: inhibitors. 200,000 tested, 0.28% active; further: nearly all actives have a fitted effect of over 60% in size
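Inhibition of Kinase-Glo luciferase light generation was assessed at 10 uM ATP in pH 7.2 imidazole buffer, with luminescence measured after eight minutes at ambient temperature.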
A number is an active result; n = inactive; u = inconclusive; x = not tested or not shown. The call rests on the fitted dose curve; in most records, active means well fitted curve in the direction sought with a large enough effect; inconclusive means small, poorly fitted or top-dose-only effect, or another doubt; inactive means no such curve, though single readings can be large; an effect the other way counts as inactive or inconclusive.

SMILES | SMN2 splice enh | NPC1 prom act | Rab9 promoter act | ELG1 genotox | FLuc counter | Luc counter
COc1ccc(-n2nc(C(=O)NCC(=O)N3CCOCC3)c3ccccc3c2=O)cc1OC | x | n | n | n | 23.9µM | x
C/C(=N\Nc1c([N+](=O)[O-])c(C)nn1C)c1ccc(F)cc1F | n | n | n | n | n | n
COc1cc(/C=c2\sc3n(c2=O)CCCN=3)ccc1O | n | n | n | u | u | n
Cc1cc(-c2n[nH]c(=S)n2/N=C/C(Cl)=C/c2ccccc2)n[nH]1 | u | n | u | u | n | n
O=C(Nc1cccc([N+](=O)[O-])c1)c1ccc2c(c1)OCCO2 | 18µM | 3.5µM | u | u | 7.6µM | n
CCOc1ccc(CCNC(=O)CCCc2nnc3n(C)c(=O)c4sccc4n23)cc1OCC | n | x | x | x | n | x
COc1ccc(CCNC(=O)Cn2cc(S(=O)(=O)Cc3ccccc3Cl)c3ccccc32)cc1OC | x | x | x | x | n | x
O=C(NCCCN1CCOCC1)c1sc2cc(F)ccc2c1Cl | n | n | u | n | u | n
COc1ccc(Nc2nc3ccccc3nc2NS(=O)(=O)c2ccc(NC(C)=O)cc2)cc1 | x | n | n | n | 15µM | x
COc1cccc(/C=N/NC(=O)C[n+]2ccccc2)c1OC | n | n | n | n | n | n
COc1ccc2c(c1)O/C(=C\c1ccco1)C2=O | x | 4.47µM | 3.98µM | u | 0.601µM | x
CNc1nc(-c2c[nH]c3ccccc23)cs1 | n | n | n | n | u | n
COc1ccccc1N1CCN(C(=O)c2c(C)oc3ncn(CC(C)C)c(=O)c23)CC1 | x | x | x | x | n | x
O=c1cc(-c2ccsc2)oc2cc(-c3ccc4c(c3)OCO4)ccc12 | x | x | x | n | x | x
CCc1ccc(NC(=O)CC2C(=O)N(c3cccc(C)c3)C(=O)N2Cc2cccc(OC)c2)cc1 (stereo unspecified) | x | x | x | x | n | x
COc1ccc(C(=O)Nc2nnc(SCC(=O)NC3CC3)s2)cc1 | x | 1.4µM | 2.5µM | u | 1.2µM | x
CCOC(=O)C1CCN(C(=O)c2cc3cc(C)ccc3[nH]2)CC1 | x | 2.8µM | 3.2µM | u | n | x
O=C(Nc1ccc2nc(SCC(=O)N3CCOCC3)sc2c1)c1ccc(F)cc1 | x | x | x | x | 21.3µM | x
N#Cc1c(N)nc2c(c1-c1ccc3c(c1)OCO3)CCc1ccccc1-2 | u | n | n | n | n | n
CC(C)(C)c1ccc(C(=O)O/N=C(\N)c2ccccn2)cc1 | x | n | n | n | 0.239µM | x
O=C1CCNc2ccc(-c3ccccc3)cc21 | u | u | n | u | 15µM | n
Cc1nn(C(=O)c2ccc(Br)cc2)c(C)c1S(=O)(=O)N1CCOCC1 | x | x | x | x | n | x
COc1ccc2nc(N/C(N)=N/C(=S)Nc3cccc(C)c3)nc(C)c2c1 | n | n | n | n | u | n
C(=N\Nc1nc2ccccc2[nH]1)/c1ccc2c(c1)OCO2 | 13µM | 1.6µM | 2µM | u | 7.6µM | n
CN1CCc2cc(NC(=O)Nc3cccnc3)ccc21 | u | 9.2µM | u | x | x | n
SMILES | SMN2 splice enh | NPC1 prom act | Rab9 promoter act | ELG1 genotox | FLuc counter | Luc counter
Cc1ccc(N(C)C(=O)Cn2cc(S(=O)(=O)N3CCCC3)c(S(=O)(=O)N3CCCC3)c2)cc1 | x | x | x | x | n | x
C/C(N)=C(/C#N)C(=O)CSc1nc2ccccc2[nH]1 | u | u | u | 20.6µM | 21.3µM | n
O=C(NNc1ncnc2ccccc12)c1cccc(Cl)c1 | x | u | 1.8µM | u | 2.7µM | x
Cc1ccc(-c2cc(C(=O)N3CCc4ccccc4C3)[nH]n2)cc1C | x | n | n | n | n | x
O=C(CCCc1cccs1)Nc1ccc2c(c1)OCO2 | 14µM | 2.2µM | 2.8µM | u | 11µM | n
CCOC(=O)c1cc2c(=O)n3ccccc3nc2n(CCCOC)c1=NC(=O)c1c(-c2ccccc2Cl)noc1C | n | x | x | x | n | x
Oc1oc(-c2ccccc2)nc1C=Nc1ccccc1 | n | n | n | n | 11µM | n
O=C(/C=C/c1ccncc1)c1ccc2c(c1)OCCO2 | x | n | n | n | 12µM | n
COc1ccc(/C=C/CN2CCCC(C(=O)c3ccc(OC)c(F)c3)C2)cc1 (stereo unspecified) | x | n | n | n | n | x
O=S(=O)(NCCS(=O)(=O)N1CCN(c2ccccc2F)CC1)c1ccc(Cl)cc1 | x | x | x | x | n | x
CC(C)(CO)CNC(=O)CCc1nnc(-c2ccc(-c3ccccc3)cc2)o1 | x | n | n | n | 24µM | x
CCc1ccc(-c2csc(-c3c[nH]c4ccccc34)n2)cc1 | 13µM | 2.5µM | 1.1µM | u | 21µM | n
COc1ccc(CCN(C)C(=O)c2cc(S(=O)(=O)N3CCCCC3)ccc2Cl)cc1OC | x | n | n | n | n | x
Cc1ccc(N2CC(NC(=O)c3ccc(S(=O)(=O)N4CCCC4)cc3)CC2=O)cc1C (stereo unspecified) | x | x | x | x | n | x
CCCCc1ccc(-c2nc(-c3ccncc3)no2)cc1 | 12.6µM | 0.447µM | 0.355µM | 23.1µM | 1.9µM | n
Cc1cc(C(=O)N/N=C/c2cccc([N+](=O)[O-])c2O)n[nH]1 | n | n | n | n | 15µM | n
COc1cc(NC(=O)c2ccc3c(Cl)c4c(nc3c2)CCC4)cc(OC)c1OC | n | x | x | x | u | x
CC(C)OCCCNC(=O)CN1C(=O)c2cccnc2Sc2ccccc21 | x | x | x | x | n | x
Cc1ccn2cc(CNS(=O)(=O)c3cccs3)nc2c1 | x | n | n | n | n | x
CCOc1ccc(C(=O)c2cn(CC(=O)Nc3ccc(Cl)cc3)c3cc4c(cc3c2=O)OCCO4)cc1 | n | x | x | x | n | x
COc1ccc(NC(=O)CN(C)C(=O)C2CCCO2)cc1 (stereo unspecified) | x | n | n | n | n | x
Cc1cc(-c2nc(-c3ccc(C(C)(C)C)cc3)no2)no1 | x | 1µM | 0.56µM | u | 3µM | x
CCOC(=O)Cc1csc(NC(=O)Cn2c(=O)oc3ccccc32)n1 | x | n | n | n | n | x
CC(C1CC2CCC1C2)n1c(-c2ccco2)n[nH]c1=S (stereo unspecified) | n | n | n | n | u | n
CCOC(=O)c1cc2c(=O)n3ccccc3nc2n(Cc2ccco2)c1=NC(=O)c1c(F)cccc1Cl | n | x | x | x | n | x
SMILES | SMN2 splice enh | NPC1 prom act | Rab9 promoter act | ELG1 genotox | FLuc counter | Luc counter
Cc1cc(C(=O)COC(=O)c2cccc(S(=O)(=O)N(C)C)c2)c(C)n1CC1CCCO1 (stereo unspecified) | x | u | 3.55µM | n | 0.953µM | x
CCCCn1cnc2c(oc3nc4c(cc32)CCCC4)c1=O | x | 0.63µM | 0.56µM | u | 6µM | x
Cc1ccc(N(C)C(=O)C2CCN(S(=O)(=O)c3cn(C)cn3)CC2)cc1 | x | x | x | x | n | x
CC(C)[C@H](NC(=O)OC(C)(C)C)C(=O)N1CCC(C(=O)N[C@@H](C)C(=O)Nc2ccc(F)cc2)CC1 | x | n | n | n | n | x
CSc1ccc(CCNC(=O)CCc2c(C)nc3c(c(C)nn3-c3ccccc3)c2C)cc1 | n | x | x | x | n | x
COc1cccc(CS(=O)(=O)c2nnnn2-c2ccc(F)cc2Br)c1 | n | x | x | x | x | n
